The panel holds about 83,000 compounds, 20% with a hit somewhere; the sample as a whole holds those more often.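 Growth was measured after 48 h exposure to one concentration of compound in 96-well plates. Values under 10 count as active.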 Unmarked numbers belong to inactive results. Calls of active or inactive are those of the source.

This assay concerns SK-MEL-5 melanoma. The assay is described as follows: NCI-60 one-dose screen, 48 h (100 = growth as untreated, 0 = no growth, -100 = all killed). The note with it: 10 µM unless noted.
With `CCN(CC)CC#CCOC(=O)[C@]1(C)CCC[C@]2(C)[C@H]3C[C@H]4C(C(C)C)=C[C@]3(CC[C@H]21)[C@@H]1C(=O)CCC(=O)[C@@H]14`, the growth is 58.8%.
Consider `CN1CCN(CC#CCOC(=O)CNC(=O)[C@]23CCC(C)(C)C[C@H]2C2=CC[C@@H]4[C@@]5(C)CC[C@H](O)C(C)(C)[C@@H]5CC[C@@]4(C)[C@]2(C)CC3)CC1`, for which the growth is 88.6%.
For the compound `Nc1cc(N)c(S(=O)(=O)O)cc1N=Nc1cc([N+](=O)[O-])ccc1O`, the growth was 105%.
As for `COc1ccc2c(c1)Oc1nc(N)c(C#N)c(N)c1C2Sc1ccc(SC)cc1` (stereo not drawn), the growth was 40.8%.
For `CO[C@@]12C=C[C@@]34CCC(=O)N3c3ccccc3[C@@H](O1)C4C2`, the growth was 104%.
Turning to `COc1cc(NC(=O)Nc2cnc(Nc3ccc(N4CCOCC4)cc3)nc2Oc2ccc(F)cc2)cc(OC)c1`, the growth was 80.6%.
Turning to `C/C(=N/Nc1nc2ccccc2n1C)c1ccccn1`, the growth was -6.67% (active).
On to `Cc1cccc(C)c1NC(=O)CN(CC(C)C)CC(O)COc1ccccc1` (stereo not drawn), for which the growth was 95.5%.
As for `COC(=O)c1ccc2c(c1)NC(=O)[C@@H]1CCCN21`, the growth was 96.8%.
Regarding `O=C1c2ccccc2C(=O)c2c1oc1c2c(=O)[nH]c2ccc(Cl)cc21`, the growth was 12.3%.
Consider `COc1cc(NC(=O)Nc2cnc(Nc3ccc(N4CCOCC4)cc3)nc2Oc2ccc(C(F)(F)F)cc2)cc(OC)c1`, for which the growth is 101%.
The value for `COc1ccc(C(=O)c2cc(F)c(F)c(OC)c2F)cc1OC(=O)CCl` was 29%; that for `Nc1c(C(=O)Nc2cccc3ccccc23)sc2nc3c(cc12)CCCCC3` was 37.1%.
In the case of `O=c1[nH]c2ccccc2cc1-c1nc2ccncc2[nH]1`, the growth was 86.7%.
The value for `C=C1C(=O)O[C@H]2[C@H]1CC/C(COC(=O)NCc1nc3ccccc3[nH]1)=C\CC[C@@]1(C)O[C@@H]21` was 97%; that for `Cc1cccc(C)c1NCc1nnc(-c2ccco2)o1` was 96.3%; that for `Nc1c(C(=O)Nc2ccccn2)sc2nc3c(cc12)CCCC3` was 26.3%.
Turning to `Cc1c(Cl)cccc1NC(=O)c1sc2nc3c(cc2c1N)CCCCC3`, the growth was 45.8%.
On to `CCSc1nc(Cl)c(C#N)c(-c2ccc(F)cc2)n1`, for which the growth is 97.1%.
Take `CCc1n(Cc2ccc3ccccc3c2)c2ccccc2[n+]1Cc1ccc2ccccc2c1`: the growth was 38.8%.
With `NC(=O)CN1C(=O)c2ccccc2C1=O`, the growth is 99.2%.
The value for `O=C1C(=O)c2c(nc3ccc(C(F)(F)F)cn23)-c2ccccc21` was -99.2% (active).
For `COc1cccc(NC(=O)Nc2ccc(Nc3ncnc4[nH]c(C)c(C)c34)cc2)c1`, the growth was 102%.
The value for `NC(=O)c1ccc2nc3c(n2c1)C(=O)C(=O)c1ccccc1-3` was -100% (active); that for `O=C(O)c1cc(N=Nc2ccc(-c3ccc(N=Nc4c(S(=O)(=O)O)cc5ccc(Nc6ccccc6)cc5c4O)cc3)cc2)ccc1O` was 106%.
Turning to `C=C1C(=O)O[C@H]2[C@H]1CCC(/C=N/c1ncc(Br)cc1N)=C\CC[C@@]1(C)O[C@@H]21`, the growth was 39.9%.
In the case of `Cc1nc2sc(C(=O)Nc3ccccc3Cl)c(N)c2cc1C(C)O` (stereo not drawn), the growth is 80.7%.
The value for `COc1ccc(/C=C/C(=O)c2ccc(NC(=O)CSc3nnc(-c4ccc(OC)c(OC)c4)n3-c3ccccc3)cc2)cc1` was 73.4%; that for `O=c1c2ccccc2n(CC(O)CN2CCCC2)c2c(Br)cccc12` (stereo not drawn) was 96.8%.
The value for `O=C(CCCCCCCCC(=O)Nc1cccc(C2=NCCN2)c1)Nc1cccc(C2=NCCN2)c1` was 98.2%.
Regarding `Cc1ccc(C(=O)/C(=C/c2ccc([N+](=O)[O-])cc2)S(=O)Cc2ccccc2)cc1` (stereo not drawn), the growth is 37.8%.
On to `COc1ccc(-c2nc(C#N)c(NCC(c3ccc(Cl)cc3)N3CCCCC3)o2)cc1` (stereo not drawn), for which the growth is 93.2%.
Turning to `O=C1CC(c2ccc(O)c(O)c2)Oc2cc(O)c([C@@H]3O[C@H](CO)[C@@H](O)[C@H](O)[C@H]3O)c(O)c21` (stereo partly drawn), the growth was 103%.
Consider `CCCn1c2cc(OCc3cn(-c4ccc(Cl)cc4)nn3)ccc2c2ccnc(C)c21`, for which the growth was 70.6%.
`COc1ccccc1C(=O)/C=C/c1cc2cccc(OC)c2[nH]c1=O`: the growth was -39.2% (active).
As to `O=[N+]([O-])c1ccc(N=Nc2c(O)c(N=Nc3cc([N+](=O)[O-])cc([N+](=O)[O-])c3O)cc(N=Nc3cc(S(=O)(=O)O)cc4cc(S(=O)(=O)O)cc(O)c34)c2O)cc1`, the growth was 108%.
The value for `COc1cc(N=Nc2cc(S(=O)(=O)O)cc3cc(S(=O)(=O)O)cc(O)c23)c(C)cc1N=Nc1c(S(=O)(=O)O)cc2cc(Nc3ccccc3)ccc2c1O` was 105%.
The value for `C=C1C(=O)O[C@H]2[C@H]1CC/C(COC(=O)/C=C/c1cccnc1)=C\CC[C@@]1(C)O[C@@H]21` was 68.2%.

The record behind these values is PubChem BioAssay (NCI).
